HP1b binding inh = blocks HP1-beta chromodomain binding to methylated histone tails | AID 540317 | AlphaScreen HP1-beta / biotin-H3K9me3 peptide binding | Potency, µM (doses to about 114 µM), actives largely listed as inhibitors | hit rate 0.56% among 390,000; note: nearly all actives have a fitted effect of over 70% in size
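HP1-beta protein (50 nM final) preincubated 30 min at room temperature with biotinylated H3(1-18)K9me3 peptide (50 nM) in PBS pH 7.4, 0.01% Tween-20, then compound added for 30 min. AlphaScreen streptavidin donor/nickel chelate acceptor beads (10 ug/mL final), 30 min dark, luminescence read.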
G9a block = blocks human histone lysine methyltransferase G9a | G9a H3K9 monomethylation, AlphaScreen, 2 h | Potency, µM (titrated, usually from 102 µM), usual class: inhibitors | hit rate 8.8% among 350,000; note: nearly all actives have a fitted effect of over 75% in size
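Step 1: enzyme (final 20 nM) with compound, 15 min RT. Step 2: substrate peptide 500 nM and SAM 20 uM, 2 h RT. Step 3: anti-H3K9me1 antibody and AlphaScreen beads, 10 min, then plate read.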
GLS inh = inhibitors of human glutaminase (GLS) | hit rate 0.21% among 410,000 | AID 624170 | Potency, µM (top dose mostly 45.5 µM), usual class: inhibitors | O94925 | GLS enzymatic activity, qHTS titration
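hKGA in 45 mM KH2PO4 pH 8.2, 0.02% Tween-20 with pin-transferred compounds; 1 mM L-glutamine (stock) plus glutamate oxidase/HRP/Amplex Red coupling added. Fluorescence read initially and after 30 min at RT.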
JMJD2A Tudor = blocks the human JMJD2A Tudor domain. hit rate 4.4% among 390,000. AlphaScreen JMJD2A-Tudor / H3K4me3 peptide binding. O75164. Potency, µM (top dose mostly 114 µM), most hits filed as inhibitors; note: nearly all actives have a fitted effect of over 50% in size
BAZ2B inh = BAZ2B (human) inhibition | AlphaScreen BAZ2B-H3K14Ac peptide displacement | Q9UIF8 | hit rate 4.4% among 360,000 | Potency, µM (doses to about 114 µM), hits mostly inhibitors; note: nearly all actives have a fitted effect of over 60% in size
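Protein-peptide AlphaScreen: BAZ2B 50 nM, b-H3K14Ac 50 nM, 1x PBS pH 7.4 + 0.01% Tween-20. Preincubation 30 min RT; cpd 30 min RT (top 110 uM); beads 20 min RT, light-protected.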
L3MBTL1 inh = L3MBTL1 (human) inhibition. AlphaScreen L3MBTL1–H3K9me1 peptide binding. hit rate 0.66% among 230,000. Q9Y468. Potency, µM (doses to about 57.1 µM), actives largely listed as inhibitors; note: nearly all actives have a fitted effect of over 60% in size
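Displacement of a biotinylated histone H3(1-15) peptide monomethylated at Lys9 (75 nM) from L3MBTL1 (50 nM) was measured by AlphaScreen after a 30 min room-temperature compound incubation; cefsulodin titration served as intraplate control.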
Hits are given with their value; n = inactive; u = inconclusive; x = no result shown; [ ] = dose if it differs, or a comment. Rows were chosen to be rich in hits. Some 10% of all compounds tested hit in one or more screens of this group. Calls come from the whole dose curve; as a rule, active = well fitted curve in the direction sought with a large enough effect; inconclusive = small, poorly fitted or top-dose-only effect, or another doubt; inactive = no such curve, though single readings can be large; an effect the other way counts as inactive or inconclusive.

SMILES | HP1b binding inh | G9a block | GLS inh | JMJD2A Tudor | BAZ2B inh | L3MBTL1 inh
O=C(C1CCCCC1)N(Cc1cccnc1)c1nc2c(F)cccc2s1 | n | n | n | n | n | x
Cn1cccc1/C=C1\SC(=S)N(NC(=O)c2ccccc2O)C1=O | u | 5µM | n | u | 32µM | n
OCCCNCc1ccc(N(c2ccccc2)c2ccccc2)cc1 | 70.8µM | 12.6µM | n | 39.8µM | 56.2µM | x
Cn1ccc(=S)c2ccccc21 | n | 32µM | n | 8.9µM | x | x
COc1ccccc1-n1cnc2c(c1=O)c1nc3ccccc3nc1n2-c1ccc(C)c(C)c1 | n | n | n | n | 56.2µM | n
CC(C)OC(=O)c1cc2c(ccn2C)n1CC(=O)N(Cc1ccccc1)c1ccc(F)cc1 | u | 28µM | n | 18µM | 40µM | n
Oc1c(C(c2ccco2)N2CCOCC2)sc2ncnn12 (stereo unspecified) | n | 40µM | n | n | n | x
Cc1ccc(C(=O)N/N=C\c2ccccn2)cn1 | n | n | n | 79.4µM | u | n
O=C1CC(/C=C/c2ccncc2)=Nc2ccccc2N1 | n | 39.8µM | n | n | n | x
Cc1nnc(N2C(=O)C(O)=C(C(=O)c3ccco3)C2c2ccc(C(C)C)cc2)s1 (stereo unspecified) | n | 44.7µM | n | u | n | n
O=c1c2nccnc2[nH]c(=S)n1Cc1ccccc1Cl | n | n | 10µM | n | u | n
Cc1ccc(C)c(N2CCN(C(=S)Nc3ccc4nc(N5CCN(C)CC5)cc(C)c4c3)CC2)c1 | n | 39.8µM | n | n | n | x
COc1ccc(C(=O)NC(=S)NNC(=O)c2ccco2)cc1 | n | n[12.7 µM] | n | n | n | x
O=C(O)CC(NNC(=O)c1ccccc1)C(=O)Nc1cccc([N+](=O)[O-])c1 (stereo unspecified) | n | 50.1µM | n | u | u | x
O=C(NNC1CC(=O)N(c2ccc(Br)cc2)C1=O)c1cccs1 (stereo unspecified) | n | n[12.7 µM] | n | n | n | x
Cc1sc2nc(C3CC3)nc(SCC(=O)N3c4ccccc4CC3C)c2c1C (stereo unspecified) | n | n | n | n | n | n
Cc1ccccc1OCCN1CCCC1 | u | x | n | 20µM | 50µM | x
NS(=O)(=O)c1ccc(CCNC(=O)CCS(=O)(=O)c2ccc(Br)cc2)cc1 | 18µM | 28µM | u | 32µM | 32µM | x
CC[n+]1ccc2cc(OC)c(OC)cc2c1Cc1ccc(OC)c(OC)c1 | 40µM | 22µM | n | 25µM | 79µM | n
Cc1cccc(Cc2cnc(NC(=O)CN3C(=O)/C(=C/c4ccccc4)SC3=S)s2)c1 | u | 39.8µM | n | n | u | x
OCCNc1nc(-c2cccnc2)nc2ccccc12 | n | n | n | n | n | n
COc1ccc(-n2c(=O)c(C)nc3cnc(Nc4ccccc4)nc32)cc1 | x | n[12.7 µM] | x | x | x | x
S=c1[nH]nc(COc2cccc3ccccc23)n1Cc1ccccc1 | n | n | n | n | n | n
CCOC(=O)C1=C(CSc2nc(CC)c(C)cc2C#N)OC(N)=C(C#N)C1c1ccccc1 (stereo unspecified) | n | 40µM | n | u | u | x
COC(=O)c1ccc(NC(=O)c2c(NCc3ccc(C)o3)sc3c2CCCC3)cc1 | n | u | n | u | n | x
O=[N+]([O-])c1cc(-c2ccc(/C=N/n3cnnc3)o2)ccc1Cl | n | x | n | n | n | n
Cc1ccnc(NS(=O)(=O)c2ccc(NC(=O)C(C)(C)Oc3ccc(Cl)cc3)cc2)n1 | n | u | n | n | n | x
Cn1c(=O)[nH]c2cc(-c3noc(-c4ccc(F)cc4)n3)ccc21 | n | n | n | n | n | x
c1coc(-c2nc(-c3ccco3)c(-c3ccco3)nc2-c2ccco2)c1 | u | 11µM | 13µM | 7.9µM | 28µM | 10µM
CCCCOc1cccc(C(=O)NC(=S)Nc2ccc(Cl)c(C(=O)O)c2)c1 | n | 11µM | n | n | u | n

Compound activity: PubChem, National Center for Advancing Translational Sciences (NCATS)
